According to PubChem BioAssay (Tox21):
Results filed as inconclusive are left out. Active and inactive are the calls of the source. Unless noted, calls come from the whole dose curve.

Experiments:
[1] = Nuclear factor erythroid 2-related factor 2/antioxidant responsive element (Nrf2/ARE) small molecule agonists: qHTS cell viability counter screen in human keratinocytes (AID 1919968; active = well fitted curve in the direction sought with a large enough effect in the repeat runs; an effect the other way counts as inactive or inconclusive; note: nearly all actives have a fitted effect of over 55% in size)
Procedure, shortened: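 Seed 1,500 KeratinoSens cells per well, then incubate 5 h at 37 C/5% CO2. Add compounds in DMSO and incubate 23 h. Add CellTiter-Fluor, wait 1 h and read fluorescence.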

[2] = target: Gonadotropin-releasing hormone receptor (Homo sapiens) (UniProt P30968); experiment: Human gonadotropin-releasing hormone receptor (GnRHR) small molecule agonists, calcium flux assay in GnRHR-HEK293 cells (AID 1920063); note: nearly all actives have a fitted effect of over 35% in size
Procedure, shortened: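 Cells: HEK293 stably expressing human GnRHR. Steps: overnight (18 h) culture, 1 h calcium dye loading at 37 C, compound addition, kinetic fluorescence read at 480/540 nm. Each compound tested at 15 concentrations in triplicate.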

[3] = target: KiSS-1 receptor (Homo sapiens) (UniProt Q969F8); experiment: Human kisspeptin (KISS1R) small molecule agonists, calcium flux assay in KISS1R-HEK293 cells (AID 1920064; active = well fitted curve in the direction sought with a large enough effect in the repeat runs; an effect the other way counts as inactive or inconclusive)
Procedure, shortened: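 Cells plated and incubated 18 h; dye added, 1 h at 37 C; compounds in DMSO pinned in; signal read at 480/540 nm every second for 3 min. Each compound tested at 15 concentrations in triplicate.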

[4] = G protein-coupled receptor (GPCR) small molecule agonists, calcium flux assay: HEK293 wild type cell line counter screen (AID 1920065)
Procedure, shortened: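 Counter-screen of the Tox21 10K library for non-specific calcium release: dye-loaded cells received compounds in DMSO and were monitored by kinetic fluorescence (480/540 nm, 3 min). Fifteen concentrations, run in triplicate.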

[5] = p53 small molecule agonists, cell-based qHTS assay with human liver microsomes (AID 1963577);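 note: p53 response element beta-lactamase reporter cells with liver microsomes plus NADPH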
Procedure, shortened: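 16 h, 37 C exposure of p53RE-bla cells to compounds with human liver microsomes and NADPH (0.5 mg/mL final each); detection via LiveBLAzer mixture, 2 h dark at room temperature.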

[6] = p53 small molecule agonists, cell-based qHTS assay with rat liver microsomes (AID 1963578)
Procedure, shortened: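 With rat liver microsomes and NADPH present (0.5 mg/mL final each), p53RE-bla cells are treated with compound for 16 h at 37 C. LiveBLAzer detection mixture is then applied for 2 h at room temperature in the dark.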

[7] = p53 small molecule agonists, cell-based qHTS assay with human liver microsomes: qHTS cell viability counter screen (AID 1963579); note: nearly all actives have a fitted effect of over 45% in size
Procedure, shortened: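 In this multiplexed counter screen, the reporter plates were subsequently treated with CellTiter-Glo so that cell viability, reflected by luminescence, could be recorded for p53RE-bla cells dosed 16 h with compounds under microsomal activation (HLM and NADPH).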

[8] = p53 small molecule agonists, cell-based qHTS assay with rat liver microsomes: qHTS cell viability counter screen (AID 1963580); note: nearly all actives have a fitted effect of over 45% in size
Procedure, shortened: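 In HCT-116 cells carrying a p53 response element-bla reporter, compounds were metabolically activated in situ by rat liver microsomes with NADPH over 16 h. Cell ATP content then served as the cytotoxicity measure.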

[9] = p53 small molecule agonists, cell-based qHTS assay: qHTS cell viability counter screen (AID 1963581); note: nearly all actives have a fitted effect of over 45% in size
Procedure, shortened: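 Cells: HCT-116 with p53 response element-driven beta-lactamase. Treatment: 16 h, 37 C, compounds in DMSO. Read: CellTiter-Glo luminescence after 30 min RT.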

[10] = p53 small molecule agonists, cell-based qHTS assay (AID 1963582; active = well fitted activation curve with a large enough effect in the signal ratio in the repeat runs, not every such curve was filed as active; the % refers to the signal ratio)
Procedure, shortened: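 Quantitative HTS in p53RE-bla cells: after a 5 h settling period, compounds delivered in DMSO were left on cells for 16 h at 37 C, and reporter induction was measured as fluorescence following 2 h substrate loading.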

[11] = target: 5-hydroxytryptamine receptor 2A (Homo sapiens) (UniProt P28223); experiment: 5-hydroxytryptamine receptor 2A (HTR2A) small molecule antagonists, cell-based qHTS assay (AID 1963586); note: nearly all actives have a fitted effect of over 45% in size
Procedure, shortened: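 Antagonist-mode intracellular calcium assay: DOI (4 nM) added after 5 min compound pre-incubation at room temperature to dye-loaded HTR2A-CHO cells. Fluorescence followed for 3 min, sampled every second.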

[12] = target: 5-hydroxytryptamine receptor 2A (Homo sapiens) (UniProt P28223); experiment: 5-hydroxytryptamine receptor 2A (HTR2A) small molecule agonists, cell-based qHTS assay (AID 1963587); note: nearly all actives have a fitted effect of over 30% in size
Procedure, shortened: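 HTR2A-CHO cells, plated 18 h at 37 C/5% CO2, dye-loaded 1 h at 37 C; compounds in DMSO added by pin tool (agonist mode). Intracellular calcium flux read as kinetic fluorescence on FDSS over 2 min at 1 s intervals.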

[13] = target: Muscarinic acetylcholine receptor M1 (Homo sapiens) (UniProt P11229); experiment: Cholinergic receptor muscarinic 1 (CHRM1) small molecule antagonists, cell-based qHTS assay (AID 1963588); note: nearly all actives have a fitted effect of over 40% in size
Procedure, shortened: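 CHRM1-CHO calcium-flux assay, antagonist mode. Cells were seeded 18 h, dye-loaded 1 h at 37 C and given compound for 5 min at RT, then acetylcholine was added at 50nM. FDSS fluorescence was read 3 min; 15 concentrations, three runs.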

[14] = target: Muscarinic acetylcholine receptor M1 (Homo sapiens) (UniProt P11229); experiment: Cholinergic receptor muscarinic 1 (CHRM1) small molecule agonists, cell-based qHTS assay (AID 1963589); note: nearly all actives have a fitted effect of over 35% in size
Procedure, shortened: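 Agonist-mode qHTS in CHO cells stably carrying human muscarinic M1. Intracellular calcium is tracked by fluorescence every second after compound transfer; each compound runs at 15 concentrations in three independent runs.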

[15] = cAMP Responsive Elements (CRE) small molecule antagonists, cell-based qHTS assay (AID 1963591; active = well fitted inhibition curve with a large enough effect in the signal ratio in the repeat runs, not every such curve was filed as active; the % refers to the signal ratio)
Procedure, shortened: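 Antagonist mode: test compounds are co-incubated with the adenylyl cyclase activator NKH477 (0.25 uM final) on CRE-bla HEK293T cells for 3 h at 37 °C, followed by LiveBLAzer substrate loading.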

[16] = target: Beta-2 adrenergic receptor (Homo sapiens) (UniProt P07550); experiment: Adrenergic beta2 receptor (ADRB2) small molecule antagonists, cell-based qHTS assay (AID 1963592); note: series mostly up to about 92 µM; nearly all actives have a fitted effect of over 50% in size
Procedure, shortened: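 Cells (CHO, stable ADRB2 overexpression) incubated 18-20hr at 37C; compounds added from DMSO; agonist mix (1nM isoproterenol, 100uM IBMX, 25uM Ro-20-1724) added; 0.5hr RT; d2-cAMP and anti-cAMP-cryptate added; 1hr RT; 665/615 nm read.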

[17] = target: D(2) dopamine receptor (Homo sapiens) (UniProt P14416); experiment: Dopamine D2 receptor (DRD2) small molecule agonists, cell-based qHTS assay (AID 1963594); note: nearly all actives have a fitted effect of over 35% in size
Procedure, shortened: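 HEK293 cells stably expressing DRD2 were cultured 24 h at 37 C, then given Ro20-1724 (0.1 mM final) and compounds for 10 min at room temperature. NKH477 (200nM) was then added for 30 min. cAMP was read by HTRF.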

[18] = target: D(2) dopamine receptor (Homo sapiens) (UniProt P14416); experiment: Dopamine D2 receptor (DRD2) small molecule antagonists, cell-based qHTS assay (AID 1963595; active = well fitted inhibition curve with a large enough effect in the signal ratio in the repeat runs, with a control signal flat; the % refers to the signal ratio)
Procedure, shortened: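 HEK293 cells stably expressing DRD2 were preincubated with 0.1 mM Ro20-1724, then with compound for 10 min at room temperature. Cells were stimulated with 200 nM NKH477 plus 12 nM quinpirole for 30 min, and cAMP was read by HTRF.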

[19] = cAMP Responsive Elements (CRE) small molecule agonists, cell-based qHTS assay (AID 1963590)
Procedure, shortened: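 Agonist mode qHTS in CRE-bla HEK 293T cells: compounds dosed from DMSO for 3 h at 37 C/5% CO2, followed by LiveBLAzer B/G FRET substrate for 2 h at room temperature.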

[20] = target: Beta-2 adrenergic receptor (Homo sapiens) (UniProt P07550); experiment: Adrenergic beta2 receptor (ADRB2) small molecule agonists, cell-based qHTS assay (AID 1963593);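 note: CHO cells stably overexpressing human ADRB2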
Procedure, shortened: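 CHO cells stably over-expressing ADRB2 were plated overnight at 37C, then dosed with compounds plus a stimulation mix containing 100uM IBMX and 25uM Ro-20-1724 for 0.5hr at room temperature. cAMP was measured by HTRF competition, 1hr.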

Measured: Potency

Chain of Gonadotropin-releasing hormone receptor (Homo sapiens) (P30968 whole entry, looked up): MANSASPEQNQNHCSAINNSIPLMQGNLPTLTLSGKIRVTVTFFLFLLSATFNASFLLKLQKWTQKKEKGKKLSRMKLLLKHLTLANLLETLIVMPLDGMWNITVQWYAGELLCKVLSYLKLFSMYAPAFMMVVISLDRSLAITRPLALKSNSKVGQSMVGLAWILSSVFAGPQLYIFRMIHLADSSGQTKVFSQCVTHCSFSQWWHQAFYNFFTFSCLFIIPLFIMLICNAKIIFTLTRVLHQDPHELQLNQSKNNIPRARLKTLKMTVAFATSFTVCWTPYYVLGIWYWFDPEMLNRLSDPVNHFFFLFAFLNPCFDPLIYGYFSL
Chain of 5-hydroxytryptamine receptor 2A (Homo sapiens) (P28223 whole entry, looked up): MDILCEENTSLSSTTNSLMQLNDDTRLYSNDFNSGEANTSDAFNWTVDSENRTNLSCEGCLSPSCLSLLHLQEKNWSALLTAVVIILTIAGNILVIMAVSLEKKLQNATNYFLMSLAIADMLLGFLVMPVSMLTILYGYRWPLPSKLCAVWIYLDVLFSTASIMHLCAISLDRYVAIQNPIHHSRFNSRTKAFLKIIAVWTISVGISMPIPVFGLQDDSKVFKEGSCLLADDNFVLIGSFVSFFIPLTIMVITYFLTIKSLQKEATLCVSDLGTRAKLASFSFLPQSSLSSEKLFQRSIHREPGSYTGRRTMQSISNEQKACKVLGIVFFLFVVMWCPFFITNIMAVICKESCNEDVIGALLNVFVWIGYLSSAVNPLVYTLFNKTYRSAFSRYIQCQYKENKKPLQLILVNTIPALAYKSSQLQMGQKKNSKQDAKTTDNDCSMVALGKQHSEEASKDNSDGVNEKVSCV
Chain of Beta-2 adrenergic receptor (Homo sapiens) (P07550 whole entry, looked up): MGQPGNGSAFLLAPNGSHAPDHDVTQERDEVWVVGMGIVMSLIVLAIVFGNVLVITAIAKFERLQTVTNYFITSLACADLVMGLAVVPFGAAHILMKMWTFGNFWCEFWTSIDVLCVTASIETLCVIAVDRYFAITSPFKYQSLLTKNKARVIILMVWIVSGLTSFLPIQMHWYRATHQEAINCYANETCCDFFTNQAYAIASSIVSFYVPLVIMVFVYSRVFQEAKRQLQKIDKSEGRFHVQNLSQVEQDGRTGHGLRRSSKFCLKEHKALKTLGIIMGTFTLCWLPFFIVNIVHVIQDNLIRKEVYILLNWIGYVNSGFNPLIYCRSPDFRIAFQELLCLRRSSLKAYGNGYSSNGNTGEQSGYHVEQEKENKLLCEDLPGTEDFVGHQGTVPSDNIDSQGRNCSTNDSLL
Chain of Muscarinic acetylcholine receptor M1 (Homo sapiens) (P11229 whole entry, looked up): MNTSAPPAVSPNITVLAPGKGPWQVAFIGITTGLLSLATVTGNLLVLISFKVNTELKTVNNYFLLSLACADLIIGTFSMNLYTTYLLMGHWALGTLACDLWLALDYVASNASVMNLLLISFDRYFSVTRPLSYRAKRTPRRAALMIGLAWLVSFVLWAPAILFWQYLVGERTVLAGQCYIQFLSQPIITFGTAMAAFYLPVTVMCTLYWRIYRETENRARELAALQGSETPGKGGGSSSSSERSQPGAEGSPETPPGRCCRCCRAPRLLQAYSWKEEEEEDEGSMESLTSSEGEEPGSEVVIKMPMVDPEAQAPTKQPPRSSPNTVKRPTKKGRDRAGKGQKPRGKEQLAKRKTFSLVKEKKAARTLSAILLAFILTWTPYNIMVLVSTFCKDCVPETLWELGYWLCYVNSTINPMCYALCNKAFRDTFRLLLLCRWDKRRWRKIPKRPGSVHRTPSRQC
Chain of D(2) dopamine receptor (Homo sapiens) (P14416 whole entry, looked up): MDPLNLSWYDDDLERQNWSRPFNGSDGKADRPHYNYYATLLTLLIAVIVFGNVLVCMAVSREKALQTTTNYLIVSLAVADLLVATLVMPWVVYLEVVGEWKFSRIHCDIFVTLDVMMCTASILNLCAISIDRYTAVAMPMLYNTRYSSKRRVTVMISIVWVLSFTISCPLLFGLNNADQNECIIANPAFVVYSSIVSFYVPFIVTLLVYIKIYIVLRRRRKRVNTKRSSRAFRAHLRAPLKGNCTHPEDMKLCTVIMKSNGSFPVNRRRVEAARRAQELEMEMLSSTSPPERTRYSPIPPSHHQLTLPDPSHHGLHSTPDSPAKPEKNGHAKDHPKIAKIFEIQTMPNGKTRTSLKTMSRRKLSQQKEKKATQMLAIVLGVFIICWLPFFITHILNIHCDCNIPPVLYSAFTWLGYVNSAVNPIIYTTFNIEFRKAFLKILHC
Chain of KiSS-1 receptor (Homo sapiens) (Q969F8 whole entry, looked up): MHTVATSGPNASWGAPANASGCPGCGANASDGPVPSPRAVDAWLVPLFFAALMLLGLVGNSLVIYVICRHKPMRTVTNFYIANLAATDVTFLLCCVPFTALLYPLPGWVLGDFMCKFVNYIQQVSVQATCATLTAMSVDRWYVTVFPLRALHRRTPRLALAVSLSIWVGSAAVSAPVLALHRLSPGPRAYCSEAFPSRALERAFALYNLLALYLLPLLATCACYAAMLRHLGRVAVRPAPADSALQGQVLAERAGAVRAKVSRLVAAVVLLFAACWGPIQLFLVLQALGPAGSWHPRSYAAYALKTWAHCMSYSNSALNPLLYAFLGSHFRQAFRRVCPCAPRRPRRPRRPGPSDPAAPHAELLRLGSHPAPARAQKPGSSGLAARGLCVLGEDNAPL

O=[N+]([O-])c1ccc(CCO)cc1
inactive: [1] | [2] | [3] | [4] | [5] | [6] | [7] | [8] | [9] | [10] | [11] | [12] | [13] | [14] | [15] | [16] | [17] | [18]

CCCC(=O)CC
inactive: [1] | [2] | [3] | [4] | [5] | [6] | [7] | [8] | [10] | [11] | [12] | [13] | [14] | [19] | [15] | [16] | [17] | [18]

CO[Si](C)(C)OC
inactive: [1] | [2] | [3] | [4] | [5] | [6] | [7] | [8] | [9] | [10] | [11] | [12] | [13] | [14] | [15] | [16] | [20] | [17] | [18]

CC1(C)C2=CCCC(C)(C)[C@]23CC[C@H]1C3
inactive: [1] | [2] | [3] | [4] | [5] | [6] | [7] | [8] | [9] | [10] | [11] | [12] | [13] | [14] | [16] | [20] | [17] | [18]

CC(C)(C)OCC1CO1 (centres undefined)
inactive: [1] | [2] | [3] | [4] | [5] | [6] | [7] | [9] | [10] | [11] | [12] | [13] | [14] | [19] | [15] | [16] | [20] | [17] | [18]

CCCCC1CCC(O)CC1 (centres undefined)
inactive: [1] | [2] | [3] | [4] | [5] | [6] | [7] | [8] | [9] | [10] | [12] | [13] | [14] | [19] | [15] | [16] | [20] | [17] | [18]

CC1CC(OC(=O)c2ccccc2O)CC(C)(C)C1 (centres undefined)
inactive: [1] | [2] | [3] | [4] | [5] | [6] | [7] | [8] | [9] | [10] | [11] | [12] | [13] | [14] | [15] | [16] | [17]

c1ccc(CCCc2ccncc2)cc1
inactive: [1] | [2] | [3] | [4] | [5] | [6] | [7] | [8] | [9] | [10] | [11] | [12] | [13] | [14] | [19] | [16]

COC(c1ccccc1)(c1ccccc1)[C@H](Oc1nc(C)cc(C)n1)C(=O)O
inactive: [1] | [2] | [3] | [4] | [5] | [6] | [7] | [8] | [9] | [10] | [11] | [12] | [13] | [14] | [19] | [16] | [20] | [17]

OCCCCCCCl
inactive: [1] | [2] | [3] | [4] | [5] | [6] | [7] | [8] | [10] | [11] | [12] | [13] | [14] | [19] | [15] | [16] | [17] | [18]

O=C[C@H](O)[C@@H](O)[C@H](O)[C@H](O)CO
inactive: [1] | [2] | [3] | [4] | [5] | [6] | [7] | [8] | [9] | [10] | [11] | [13] | [14] | [19] | [15] | [16] | [20] | [17] | [18]

Clc1cccc(Cl)c1NC1=NCCN1
inactive: [1] | [2] | [3] | [4] | [5] | [6] | [7] | [8] | [9] | [10] | [15] | [16] | [20] | [17] | [18]

CC(O)C(C)O (centres undefined)
inactive: [1] | [2] | [3] | [4] | [5] | [6] | [7] | [8] | [9] | [10] | [11] | [12] | [14] | [15] | [16] | [20] | [17] | [18]

O=C1Cc2cc(Cl)ccc2N1
inactive: [1] | [2] | [3] | [4] | [5] | [6] | [7] | [8] | [9] | [10] | [11] | [13] | [14] | [19] | [15] | [16] | [20] | [17] | [18]

COCCOCCOCCOCCOCCO
inactive: [1] | [2] | [3] | [4] | [5] | [6] | [7] | [9] | [10] | [11] | [12] | [13] | [14] | [19] | [15] | [16] | [20] | [17] | [18]

O=c1[nH]c2ccccc2c(=O)n1CCCl
inactive: [1] | [2] | [3] | [4] | [5] | [6] | [7] | [9] | [10] | [11] | [12] | [13] | [14] | [19] | [15] | [16] | [20] | [17] | [18]
